ST2 IL33 inh – blocks human ST2 binding to IL-33 | Q01638 | AlphaLISA ST2-Fc/biotin-IL-33 interaction, 1 h | inhibition, % for hits at 17 µM | 2.3% of 78,000 active | AID 1259354; in the data active = inhibition above about 30%
Target sequence (Q01638 whole entry, looked up): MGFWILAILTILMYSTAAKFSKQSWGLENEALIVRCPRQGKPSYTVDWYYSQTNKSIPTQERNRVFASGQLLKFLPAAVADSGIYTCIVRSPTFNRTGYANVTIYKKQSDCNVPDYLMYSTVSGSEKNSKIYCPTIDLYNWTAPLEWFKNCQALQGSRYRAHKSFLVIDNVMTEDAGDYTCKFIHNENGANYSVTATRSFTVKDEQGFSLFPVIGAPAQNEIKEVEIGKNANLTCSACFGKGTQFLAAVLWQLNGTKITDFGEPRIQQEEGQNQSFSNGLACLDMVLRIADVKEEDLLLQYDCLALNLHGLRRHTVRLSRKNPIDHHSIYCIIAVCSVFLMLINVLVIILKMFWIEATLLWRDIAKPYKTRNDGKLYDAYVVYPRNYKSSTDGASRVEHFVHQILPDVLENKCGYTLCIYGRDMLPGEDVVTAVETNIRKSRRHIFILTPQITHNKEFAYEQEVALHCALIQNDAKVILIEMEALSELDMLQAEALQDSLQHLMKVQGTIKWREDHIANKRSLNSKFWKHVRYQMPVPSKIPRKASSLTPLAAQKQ
Large screens that a line does not name were inactive. The entries come from a sample that favours hits as a whole.

Cn1c(Br)nc2c1c(=O)n(Cc1ccccc1)c(=O)n2C	none
O=C(c1cc(COc2ccc(-n3cncn3)cc2)on1)N1CCc2c(Cl)cccc2C1	none
CCN1C(=O)CC(CC(=O)N(C)Cc2cccc3ncccc23)(c2cccc(C(F)(F)F)c2)C1=O (centres undefined)	none
Cc1ccc(S(=O)(=O)N(Cc2ccc([N+](=O)[O-])cc2)C(C)(C)C)cc1	none
C/C(=C\c1ccccc1)c1nc2ccc([N+](=O)[O-])cc2[nH]1	none
COc1ccc(NC(=O)c2c(F)cccc2F)c([N+](=O)[O-])c1	none
Cc1cccc(N=Cc2nc(-c3ccc(Cl)cc3)oc2O)n1	none
O=C(CCc1cc(Cl)no1)NC1CCC(n2cnnc2)CC1 (centres undefined)	none
CCOCCCNCc1ccc(OCC)c(OC)c1	none
O=[N+]([O-])c1ccc(N2CCN(Cc3ccsc3)CC2)cc1	none
CC(C)C[C@H]1CN(C(=O)c2ccc(-c3nnn(C)n3)cc2)CC[C@@]1(C)O	none
Cn1c(=O)c2c(nc(Oc3ccccc3)n2C)n(C)c1=O	none
CCN1CCN(C(=O)CCC2CCN(CC3=CC[C@H]4C[C@@H]3C4(C)C)CC2)CC1	none
Cc1ccc(CNS(=O)(=O)c2cc(Br)cc3c2N(C(=O)C2CC2)CC3)cc1	none
Clc1ccc(-n2cnnc2C2CCOCC2)cc1	none
COc1cccc(C2C(C(=O)Nc3nc4ccccc4s3)=C(C)NC3=C2C(=O)CCC3)c1OC (centres undefined)	none
CN(C)CCNC(=O)C1(O)c2ccccc2NC(=O)N1c1ccccc1 (centres undefined)	none
CCN(CC)c1cc(C)c2cc(NC(=O)Cc3cccs3)ccc2n1	none
COc1ccc(OC)c(-c2ncnn2-c2sc3c(c2C#N)CCCCC3)c1	ST2 IL33 inh 34%
CC(=O)c1cccc(NS(=O)(=O)c2ccc(CC(C)C)cc2)c1	none
Cc1cc(C)[n+]2c(c1C#N)SCC2C(Br)c1ccccc1 (centres undefined)	ST2 IL33 inh 58.0%
CCOC(=O)C(C)(C)Sc1nc2c(c(=O)n1-c1ccc(C)cc1)SCC2	none
COc1ccc(Cl)cc1C(=O)N1CCN=C1SCc1cccnc1	none
COC(=O)Oc1ccc2c(=O)c(Oc3ccc(C)cc3)coc2c1	ST2 IL33 inh 30%
COc1ccccc1C1Nc2ccc(C(=O)c3ccccc3)cc2NC2=C1C(=O)CC(C)(C)C2 (centres undefined)	ST2 IL33 inh 31%
COC(=O)c1c(NC(=O)CSc2nccn2C)sc2c1CCC(C(C)(C)C)C2 (centres undefined)	ST2 IL33 inh 35%
COc1cc([N+](=O)[O-])ccc1NC(=O)COc1ccc(Br)cc1C	none
Cc1cc(C)c(C(=O)N2CCC(C3(c4cccnc4)NC(=O)N(CCc4cccs4)C3=O)CC2)[nH]1 (centres undefined)	none
O=S(=O)(N=C(c1ccccc1F)N1CCOCC1)c1ccccc1	none
COC(=O)C1=C(NC(=O)c2ccc(OC)cc2OC)CCS1	ST2 IL33 inh 32%
COc1cc(NC(=O)c2sc3nc(-c4ccc(F)cc4)ccc3c2N)cc(OC)c1OC	none
Cc1nc2c(ccc3nc(NC(=O)c4ccccc4)sc32)s1	none
O=C(O)CCC(=O)N1N=C(c2cccs2)CC1c1ccc(F)cc1 (centres undefined)	none
COc1ccccc1NC(=O)C(C(C)C)N1C(=O)c2ccccc2C1=O (centres undefined)	none
CC(C)c1ccc(NC(=O)[C@@H]2C[C@@H]2c2ccccc2)cc1	none
Cn1c(=O)n(C)c2cc(N=Cc3cc(Br)ccc3O)ccc21	ST2 IL33 inh 31.0%
O=C(Nc1nc(-c2cc3ccccc3oc2=O)cs1)c1ccccc1Br	none
COc1cc(-c2nc3cnccn3c2Nc2ccc3c(c2)OCCO3)ccc1O	none
O=c1oc2cc([N+](=O)[O-])ccc2nc1C=C(O)c1ccco1	none
Cn1cnc2cc(NCc3ccc(Br)cc3)ccc21	none
O=C1C(N2CCOCC2)=CC(=NS(=O)(=O)c2ccc(Cl)cc2)c2ccccc21	ST2 IL33 inh 71.0%
O=C(CN1CCN(Cc2ccc(F)cc2Cl)S1(=O)=O)Nc1ccc2c(c1)OCCO2	none
CCCNC(=O)c1cc2nc(-c3ccc(Cl)cc3)cc(C(F)(F)F)n2n1	none
CC(=O)N1c2ccc(N=Cc3cc(Br)cc(Br)c3O)cc2CC1C (centres undefined)	none
CCN(CC)S(=O)(=O)c1ccc(C(=O)Nc2nc(-c3ccc(C)c(C)c3)cs2)cc1	none
Cc1cc(C)cc(Oc2coc3cc(OC(=O)C(C)C)ccc3c2=O)c1	none
O=C(c1ccc([N+](=O)[O-])cc1)N1CCSC1c1cccc(Cl)c1 (centres undefined)	none
CCn1cnc2cc(NCc3cccc(OC)c3)ccc21	none
CN(Cc1ccccc1)S(=O)(=O)c1ccc(Br)s1	none
O=C(O)c1ccc(N2C(=O)C3C4C=CC(CC4)C3C2=O)cc1 (centres undefined)	none
Cc1ccc(-c2csc(NC(=O)c3cc(=O)c4ccccc4o3)n2)cc1C	none
O=C(CSc1nc(-c2ccccc2)[nH]c1-c1ccc(Cl)cc1)NCc1ccco1	none
COc1ccc(CCC(=O)N2CCCC(CNC(=O)c3ccc(F)cc3)C2)cc1 (centres undefined)	none
CC1CN(C(=O)Cn2cnc3c2c(=O)n(C)c(=O)n3C)CC(C)O1 (centres undefined)	ST2 IL33 inh 95%
Cc1cc(CN(C)C(=O)c2ccc3nc(C4CCCCC4)oc3c2)n[nH]1	none
CC(C)C(CO)NCC12CC3CC(CC(C3)C1)C2 (centres undefined)	none
COc1cc(OC)c(NC(=O)CN2CCN(Cc3ccc(F)cc3Cl)S2(=O)=O)cc1Cl	none
O=c1c(NS(=O)(=O)c2cccc(F)c2)ccc2n1C[C@H]1C[C@@H]2CN(S(=O)(=O)c2cccs2)C1	ST2 IL33 inh 44.0%
CCc1cc2c(C)cc(=O)oc2c(CN2CCC(C)CC2)c1O	none
COc1ccc(CN2CCC(N3CCCCC3)CC2)cc1	none
COc1ccc(-c2cc(-c3ccccc3)nc(N3CCOCC3)n2)cc1OC	none
Cn1cc(C=C2C(=O)OC3(CCCCC3)OC2=O)c2ccccc21	ST2 IL33 inh 41%
O=C(c1nc2ncccn2n1)N1CCCC(c2[nH]ncc2Cc2ccccc2)C1 (centres undefined)	none
CN(C)CCCNC(=O)NC1(C(F)(F)F)Oc2ccc(Cl)cc2O1 (centres undefined)	none
Cc1c(-c2cc(C(=O)N3[C@@H]4CC[C@H]3CN(C)C(=O)C4)no2)cnn1C	none
COc1cc(C(c2ccc(C)o2)c2ccc(C)o2)c([N+](=O)[O-])cc1OC	ST2 IL33 inh 36.0%
O=c1[nH]c2ccccc2c(-c2ccccc2)c1Sc1ncn[nH]1	none
c1ccc(C2Oc3ccccc3C3CC(c4cccs4)=NN32)cc1 (centres undefined)	ST2 IL33 inh 34%
CCc1ccc(C(=O)CC2(O)C(=O)Nc3ccccc32)cc1 (centres undefined)	none
CC1=C(C(=O)Nc2ccc(C)cn2)C(c2ccsc2)C2=C(CC(C)(C)CC2=O)N1 (centres undefined)	none
O=[N+]([O-])c1cccc2ccc(Nc3ccccn3)nc12	ST2 IL33 inh 31%
CCCCNC(=O)C1(O)c2cc(Br)ccc2NC(=O)N1c1ccccc1 (centres undefined)	none
CC(=O)C1=NN(c2ccccc2)C2C(=O)N(c3ccc(C)cc3)C(=O)C12 (centres undefined)	none
COc1ccccc1NC(=O)c1ccc(OCc2ccccc2)cc1	none
O=C(c1ccc2c(=O)n(CCc3ccccc3)c(=O)[nH]c2c1)N1CCc2ccccc2C1	none
O=C(C1CCN(S(=O)(=O)c2cccs2)CC1)N1CCCC1	none
